Data taken from PMC4336329 (PLoS ONE, 2015).
In all, about 310,000 compounds went through this assay and about 14,000 (4.5%) showed an effect of 50% or more. The effect is printed as a negative number. Shown is part of a subset that was picked to be rich in strong results.

Target: human ether-à-go-go-related gene (hERG) potassium channel (human, UniProt Q12809)
Test: primary screen, population patch clamp on CHO cells stably expressing hERG; higher = less effect of the substance
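Further: peak tail current of the secondary pulse compared with the same well before compound.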

Sequence of human ether-à-go-go-related gene (hERG) potassium channel (Q12809 whole entry, looked up): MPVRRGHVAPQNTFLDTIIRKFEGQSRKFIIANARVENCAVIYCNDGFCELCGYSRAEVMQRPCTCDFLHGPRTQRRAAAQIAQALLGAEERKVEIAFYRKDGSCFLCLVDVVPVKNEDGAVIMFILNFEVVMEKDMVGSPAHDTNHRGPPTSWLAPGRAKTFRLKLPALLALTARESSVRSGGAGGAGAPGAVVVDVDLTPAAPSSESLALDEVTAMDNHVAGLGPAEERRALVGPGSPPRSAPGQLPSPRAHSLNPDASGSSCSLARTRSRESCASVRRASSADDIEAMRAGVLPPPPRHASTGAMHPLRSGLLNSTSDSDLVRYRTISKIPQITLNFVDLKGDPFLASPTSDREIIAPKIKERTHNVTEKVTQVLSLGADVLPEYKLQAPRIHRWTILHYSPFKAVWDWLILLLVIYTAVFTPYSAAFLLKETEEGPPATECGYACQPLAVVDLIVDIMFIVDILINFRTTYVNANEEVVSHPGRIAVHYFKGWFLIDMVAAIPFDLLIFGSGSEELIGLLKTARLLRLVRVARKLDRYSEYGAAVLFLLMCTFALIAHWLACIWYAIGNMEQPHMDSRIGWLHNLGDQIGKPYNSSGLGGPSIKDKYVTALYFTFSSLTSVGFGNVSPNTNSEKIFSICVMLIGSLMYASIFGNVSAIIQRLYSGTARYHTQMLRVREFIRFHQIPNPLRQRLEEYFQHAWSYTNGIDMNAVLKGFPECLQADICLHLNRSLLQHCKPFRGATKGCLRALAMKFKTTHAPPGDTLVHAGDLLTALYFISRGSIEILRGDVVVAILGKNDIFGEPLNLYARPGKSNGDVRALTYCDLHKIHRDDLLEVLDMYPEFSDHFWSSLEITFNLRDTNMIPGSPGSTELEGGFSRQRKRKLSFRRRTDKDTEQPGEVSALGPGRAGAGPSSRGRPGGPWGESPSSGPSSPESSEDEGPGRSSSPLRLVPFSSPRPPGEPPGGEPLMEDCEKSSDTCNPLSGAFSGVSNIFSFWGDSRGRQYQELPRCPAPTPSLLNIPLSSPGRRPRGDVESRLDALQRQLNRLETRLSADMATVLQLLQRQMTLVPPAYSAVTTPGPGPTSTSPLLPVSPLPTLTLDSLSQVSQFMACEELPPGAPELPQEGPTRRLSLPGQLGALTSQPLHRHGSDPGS

SMILES | hERG current change (%, negative = inhibition) at 10uM [%]
COc1ccc(/C=N/NC(=O)c2ccc(Cn3cc([N+](=O)[O-])cn3)o2)cc1O | 15.8
COc1ccccc1NC(=O)Nc1ncccc1C | -1.09
COc1ccc(C(=O)N2CCC(C(=O)c3c(C)cc(C)cc3C)CC2)cc1 | -55.3
CC12CC(NC(=O)N1c1cccc(C(=O)N3CCN(c4ccccc4F)CC3)c1)c1ccccc1O2 (centres unmarked) | -6.74
COc1ccc(OC)c(C2CC(c3ccc(NS(C)(=O)=O)cc3)=NN2C(=O)c2ccccc2)c1 (centres unmarked) | -67.2
CCc1cc2c(=O)n(Cc3ccco3)c(SCC(=O)N3CCCc4ccccc43)nc2s1 | -23.4
COc1ccccc1N1CCN(c2nc3ccccc3nc2C(C#N)C(=O)OC(C)C)CC1 (centres unmarked) | -12
Cc1ccc(N(Cc2ccccc2)C(=O)c2ccc(S(=O)(=O)N3CCOCC3)cc2)cc1 | -28.5
C=CCn1nc2ccccc2c1OC | 3.76
Cc1cc(C)n(C(=O)c2cccc([N+](=O)[O-])c2)n1 | -5.46
O=c1ccc(-c2nc3ccccc3n2Cc2ccc(Cl)cc2)c[nH]1 | -76
COC(=O)CN(C(=S)Nc1ccccc1)C1CC(=O)N(c2ccc(OC)cc2)C1=O (centres unmarked) | -6.5
CC(=O)Oc1ccc(C(=O)Nc2ccccc2C(=O)Nc2cccc(C(=O)O)c2)cc1 | 13
Cc1cccc(NC(=O)c2nc[nH]c2C(=O)N2CCC(C)CC2)c1 | 1.29
Cc1cc(=O)[nH]c(NN)n1 | 6.39
CC(C(=O)NCCN1CCOCC1)c1ccc([N+](=O)[O-])cc1 (centres unmarked) | 16.7
CN1C2CCC1CC(NC(=O)CSCc1ccc(Cl)cc1Cl)C2 (centres unmarked) | -57.4
Cc1ccc(CS(=O)Cc2ccc(C(=O)N3CCN(c4ccccn4)CC3)o2)cc1 (centres unmarked) | -10.1
CC(=O)N1c2ccc(S(=O)(=O)N3CCC(C(=O)NCc4ccc(N(C)C)cc4)CC3)cc2CC1C (centres unmarked) | 18.8

SMILES | hERG current change (%, negative = inhibition) at 10uM [%]
Cc1noc(C(C)C)c1C(=O)Nc1ccc(-c2nnc3n2CCCCC3)cc1 | -4.21
COc1ccc(C(NC(=O)CNC(C)=O)C(=O)Nc2ccc(C(C)C)cc2)cc1 (centres unmarked) | -5.76
CC1CCN(C(=O)CN2C(=O)C(=O)N(C(C)C)C2=O)c2ccccc2S1 (centres unmarked) | -4.64
CC1CCCC(C)N1C(=O)COC(=O)C12CC3CC(CC(Cl)(C3)C1)C2 (centres unmarked) | -18.2
CCOC(=O)N1CCN(C(=O)/C(=C/c2ccccc2OC)NC(=O)c2ccccc2)CC1 | -37.9
O=[N+]([O-])CC(=Nc1ccc(Cl)cc1)N/N=C\c1oc(O)c2ccccc12 | 5.58
CCc1cc2c(=O)n(Cc3ccco3)c(SCC(=O)NC3CCS(=O)(=O)C3)nc2s1 (centres unmarked) | -72.2
O=C(NCCN1C(=O)S/C(=C\c2ccccc2F)C1=O)C1CCN(S(=O)(=O)c2cccs2)CC1 | -57.2
Cc1ccc(CNc2nc(-c3cccnc3)nc3ccccc23)cc1 | 8.72
COc1ccc(N2CCN(C(=O)c3cc(=O)c4cc(C)ccc4o3)CC2)cc1 | -38.1
O=C(c1ccco1)N1CCN(c2cc(C(F)(F)F)nc3ncnn23)CC1 | -16.7
O=C(O)c1ccc(NC(=S)NC(=O)C(c2ccccc2)c2ccccc2)cc1 | -6.52
CC(=O)c1ccc(NC(=O)N2CCc3ccccc3C2)cc1 | -0.383
CCOC(=O)c1cc2c(=O)n3ccccc3nc2n(Cc2ccco2)c1=NC(=O)c1cccnc1 | -37.4
CCCCN(CC)CCCNC(=O)c1cc2cc3ccc(OC)cc3nc2o1 | -64.5
O=C(O)c1ccc(S(=O)(=O)c2ccc(Sc3ccc(C(=O)O)c(C(=O)O)c3)cc2)cc1 | 23.3
Cc1ccc(CS(=O)Cc2ccc(C(=O)N3CCN(c4ccccc4)CC3)o2)cc1 (centres unmarked) | -14.8
CCn1c(CNC(=O)COc2ccc(C(C)C)cc2)nnc1SCC(=O)Nc1ccccc1 | -54.2
O=C1C=C(NCc2ccco2)CC(c2ccc(Cl)cc2)C1 (centres unmarked) | -61.5

SMILES | hERG current change (%, negative = inhibition) at 10uM [%]
CCN(CC)S(=O)(=O)c1ccc2c(c1)N(CC(=O)N1CCCC1)C(=O)CO2 | -5.64
O=C(NCCN1CCOCC1)c1ccc(Cl)c(S(=O)(=O)N2CCOCC2)c1 | 13.1
Cl.O=C(c1ccc(Cn2ccc([N+](=O)[O-])n2)cc1)N1CCN(Cc2ccccc2)CC1 | -56.1
Cc1ccccc1C(=O)NC(=S)Nc1ccc(S(=O)(=O)N2CCN(C)CC2)cc1 | 7.75
CC(C)Sc1nc2c([nH]1)c(=N)ncn2Cc1ccccc1 | -5.52
CC(=O)c1ccc(N2CCN(C(=O)/C=C/c3ccc(S(=O)(=O)N4CCOCC4)cc3)CC2)cc1 | -30.3
CN(C)c1ccc(-n2cccc2/C=C/[N+](=O)[O-])cc1 | 20.2
Cc1cc(=O)n2nc(N3CCCC(C(=O)N4CCOCC4)C3)sc2n1 (centres unmarked) | 3.1
COC(=O)C1=C(C(=O)OC)[C@@H]2N(C)c3ccccc3[C@@]23C[C@@H](C(=O)OC)N(C(=O)c2ccc(Br)cc2)C3=N1 | -1.06
Cc1[nH]nc2c1C1(C(=O)Nc3ccc([N+](=O)[O-])cc31)C(C#N)=C(N)O2 (centres unmarked) | 24.9
Cc1ccc(S(=O)(=O)N2CCCN(C(C)c3nc4ccccc4c(=O)[nH]3)CC2)cc1 (centres unmarked) | -25.6
CC(C)CCn1c(=O)c2ccccc2n2c(CCC(=O)NC3CCN(Cc4ccccc4)CC3)nnc12 | -49.6
COc1cc(OC)cc(C(=O)NCC2CCCN(C(=O)c3oc(C)cc3C)C2)c1 (centres unmarked) | -18.5
COc1ccc(-c2nc(CSCC(=O)NCc3ccc4c(c3)OCO4)c(C)o2)cc1 | -6.05
Cc1ccc2cccc(S(=O)(=O)Nc3c(C)n(C)n(-c4ccccc4)c3=O)c2n1 | -0.878
CCC1CCc2sc(C(=O)N3CCCN(C)CC3)cc2C1 (centres unmarked) | -12.9
CC[N+]12CCC(CC1)C(=C(c1ccccc1)c1ccccc1)C2.[Br-] | -73.6
COc1cc(C)ccc1OCCOCCOc1ccc(C)cc1[N+](=O)[O-] | -36.1
